Results as given in PubChem BioAssay AID588664 (The Scripps Research Institute Molecular Screening Center, 2011).
About 1,400 (0.39%) of roughly 360,000 compounds were called active. No stated cut-off is given here; in the data, active means inhibition above about 5% (passing the limit was not always enough); inactive means the rest. The list comes from a sample in which actives are over-represented; it also holds similar structures and randomly drawn compounds.

The molecules below were run against Tyrosine-protein kinase ABL1 (Homo sapiens) + Ras and Rab interactor 1 (Homo sapiens) (UniProt P00519+Q13671) (assay: inhibitors of Rin1-Abl protein binding, primary screen, biochemical, TR-FRET (AID 588664)). Conditions: at 7.35 µM, stronger effect = higher value.
Chain of Tyrosine-protein kinase ABL1 (Homo sapiens) + Ras and Rab interactor 1 (Homo sapiens) (P00519 whole entry, looked up): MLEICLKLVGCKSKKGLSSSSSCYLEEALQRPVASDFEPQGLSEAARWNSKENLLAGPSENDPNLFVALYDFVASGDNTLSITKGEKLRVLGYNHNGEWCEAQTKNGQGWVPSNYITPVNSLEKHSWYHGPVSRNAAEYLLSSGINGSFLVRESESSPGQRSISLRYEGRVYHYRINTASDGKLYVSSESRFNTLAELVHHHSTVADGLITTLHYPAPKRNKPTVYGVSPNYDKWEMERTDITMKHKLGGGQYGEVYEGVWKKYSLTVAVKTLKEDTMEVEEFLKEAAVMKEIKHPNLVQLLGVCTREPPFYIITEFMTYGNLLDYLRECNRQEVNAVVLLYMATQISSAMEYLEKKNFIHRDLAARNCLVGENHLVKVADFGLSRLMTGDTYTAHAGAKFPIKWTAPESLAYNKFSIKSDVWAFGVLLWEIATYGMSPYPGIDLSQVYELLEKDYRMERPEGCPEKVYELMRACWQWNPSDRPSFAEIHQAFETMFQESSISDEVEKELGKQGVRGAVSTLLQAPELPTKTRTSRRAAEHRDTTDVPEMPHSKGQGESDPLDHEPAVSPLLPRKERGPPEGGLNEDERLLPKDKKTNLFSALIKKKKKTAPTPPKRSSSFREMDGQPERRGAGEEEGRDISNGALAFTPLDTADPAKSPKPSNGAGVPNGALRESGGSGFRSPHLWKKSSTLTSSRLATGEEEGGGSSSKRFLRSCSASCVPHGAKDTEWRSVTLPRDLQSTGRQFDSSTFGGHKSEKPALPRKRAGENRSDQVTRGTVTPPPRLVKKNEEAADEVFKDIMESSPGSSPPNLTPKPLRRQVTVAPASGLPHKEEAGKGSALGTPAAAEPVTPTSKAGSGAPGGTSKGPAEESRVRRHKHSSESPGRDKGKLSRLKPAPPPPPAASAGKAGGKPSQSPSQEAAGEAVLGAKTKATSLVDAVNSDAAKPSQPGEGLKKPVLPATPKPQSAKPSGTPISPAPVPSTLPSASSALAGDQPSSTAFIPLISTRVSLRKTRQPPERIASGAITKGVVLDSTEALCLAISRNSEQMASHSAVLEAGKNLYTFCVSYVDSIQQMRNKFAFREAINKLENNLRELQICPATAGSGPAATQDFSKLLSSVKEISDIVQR
Chain of Tyrosine-protein kinase ABL1 (Homo sapiens) + Ras and Rab interactor 1 (Homo sapiens) (Q13671 whole entry, looked up): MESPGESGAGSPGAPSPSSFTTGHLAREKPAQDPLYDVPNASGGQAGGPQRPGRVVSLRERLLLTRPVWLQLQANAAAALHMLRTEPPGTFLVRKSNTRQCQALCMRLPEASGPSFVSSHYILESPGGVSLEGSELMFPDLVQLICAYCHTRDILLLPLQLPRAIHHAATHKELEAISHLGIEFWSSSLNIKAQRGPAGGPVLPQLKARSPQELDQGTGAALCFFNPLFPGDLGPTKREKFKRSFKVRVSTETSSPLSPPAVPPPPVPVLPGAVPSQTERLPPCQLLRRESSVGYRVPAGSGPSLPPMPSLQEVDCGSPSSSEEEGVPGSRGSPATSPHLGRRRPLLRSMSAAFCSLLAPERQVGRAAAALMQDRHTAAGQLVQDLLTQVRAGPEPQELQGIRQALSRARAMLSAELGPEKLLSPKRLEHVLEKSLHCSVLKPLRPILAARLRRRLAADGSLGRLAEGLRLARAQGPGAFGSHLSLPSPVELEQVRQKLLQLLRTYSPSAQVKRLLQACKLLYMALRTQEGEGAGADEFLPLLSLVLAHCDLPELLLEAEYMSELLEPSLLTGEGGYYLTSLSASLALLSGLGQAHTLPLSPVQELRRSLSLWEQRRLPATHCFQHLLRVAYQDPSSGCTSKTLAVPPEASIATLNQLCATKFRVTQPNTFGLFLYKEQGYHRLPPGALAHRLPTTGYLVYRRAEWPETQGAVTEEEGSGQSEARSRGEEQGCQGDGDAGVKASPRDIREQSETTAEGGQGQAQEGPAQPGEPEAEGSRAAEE

inhibition, active:
CC(=O)NC(c1cccs1)c1cc(Br)c2cccnc2c1O (stereo unspecified) 14.8%
O=Nc1c(O)cc(O)c2ccccc12 12.5%
O=C(CC1SCCNC1=O)Nc1ccc(Cl)cc1 (stereo unspecified) 11.9%
O=C(COc1ccc(S(=O)(=O)NCCc2ccccc2)cc1)N1CCCC1 7.8%
Cc1cc(NC(=O)CSCC(=O)NC(C)c2ccccc2)no1 (stereo unspecified) 9.74%
CSc1ncnc2c1ncn2CC(=O)C1CCC2C3CCC4=CC(=O)CCC4(C)C3CCC12C (stereo unspecified) 13.2%
CCc1cc2c(N3CCN(c4nnc(CC)s4)CC3)ncnc2s1 7.4%

inhibition, inactive:
CC(NS(=O)(=O)c1ccc(OCC(=O)N2CCCC2)cc1)c1ccccc1 (stereo unspecified) 1.07%
CC(C)Nc1ncnc2c1ncn2[C@H]1CN(Cc2ccncc2)C[C@@H](CO)O1 3.54%
CCc1nnc(NC(=O)CSc2nc3ccccc3c(=O)n2CCCOC)s1 2.09%
COC(=O)c1c(NC(=O)c2ccc(S(=O)(=O)N3CCOCC3)cc2)sc2c1CCN(C(C)C)C2 5.81%
CCOC(=O)C(CCOc1cccc(CC)c1)C(=O)OCC 0.47%
COc1ccc(N(CC(=O)NC2CCCCC2)S(=O)(=O)c2c(C)[nH]c(=O)[nH]c2=O)cc1 0.98%
O=C(CCN1C(=O)[C@H]2CC=CC[C@H]2C1=O)NCc1nc(-c2ccccc2)no1 4.64%
CC12CCC(=O)C=C1CCC1C2C(O)CC2(C)C1CCC2(O)C(O)CO (stereo unspecified) 4.13%
C[C@H](CO)N1C[C@H](C)[C@@H](CN(C)C(=O)C2CCCCC2)OCc2cnnn2CCCC1=O -1.65%
CCc1nnc(NC(=O)C2CCN(C(=O)c3ccccc3C)CC2)s1 -1.24%
Cc1ccc(NC(=O)OCCNC(=O)c2ccncc2)cc1 1.62%
CCc1ccccc1NC(=S)N(CCN1CCCCCC1)Cc1ccco1 -2.14%
CCOC(=O)N1CCN(C(=O)C2CCN(Cc3ccc(OC)cc3OC)CC2)CC1 0.29%
O=S1(=O)CCN(C2CCCCCCCCCCC2)CC1 1.94%
COCCNc1nc(-n2nc(C)cc2C)nc2sc3c(c12)CCCC3 -2.91%
Fc1ccc(-c2ccc(CNCc3ccccn3)o2)cc1Cl -2.17%
CCOc1ccc(S(=O)(=O)N2CCC(C(=O)OCc3ccc(OC)cc3)CC2)cc1 3.73%
CCOCCCNC(=O)C(NC(=O)Cc1c[nH]c2ccccc12)c1ccc(OC)cc1 (stereo unspecified) -1.97%
CCOC(=O)CN(C(=O)COc1nc(-c2ccccc2)cc(C)c1C#N)c1ccc(F)cc1 -3.22%
CC(C)CNS(=O)(=O)c1ccc(OCC(=O)Nc2ccc3c(c2)OCO3)c(Cl)c1 -2.64%
O=C(CCNC(=O)c1ccc([N+](=O)[O-])cc1)NC1CCCCC1 -2.29%
CCCS(=O)(=O)Nc1c(C(=O)O)[nH]c2ccccc12 0.58%
COc1ccc(-c2c(C)nn3c(N4CCC(C(=O)N5CCCCC5)CC4)cc(C)nc23)cc1OC -0.97%
CCOc1cc(C(=S)N2CCOCC2)ccc1O -1.01%
Cc1cccc(CN2CCN(C3CN(Cc4ccccc4)S(=O)(=O)C3)CC2)c1 (stereo unspecified) 5.69%
O=C(NC(=S)Nc1ccc(Br)cc1F)C1CCCCC1 6.29%
CCOc1cccc(-c2nnc(SCC(=O)NC3CC3)n2C)c1 -0.29%
CCOC(=O)C1CCN(C(=O)COc2cc(C)c(Br)c(C)c2)CC1 -1.96%
Nc1ncnc2c1ncn2[C@@H]1O[C@H](CNS(=O)(=O)c2ccc(-c3ccno3)s2)[C@@H](O)[C@H]1O -1.25%
